# Assay outcomes deposited in PubChem by Buhrlage Lab, Dana-Farber Cancer Institute and Novartis Institutes for BioMedical Research (Cambridge, Mass).
# USP28 inh: human USP28 deubiquitinase inhibition | inhibition, % at 25 µM | AID 1645857 | Q96RU2 | actives 3% (n = 47,000) | purified USP28, Ub-rhodamine cleavage fluorescence, 30 min
# Target sequence (Q96RU2 whole entry, looked up): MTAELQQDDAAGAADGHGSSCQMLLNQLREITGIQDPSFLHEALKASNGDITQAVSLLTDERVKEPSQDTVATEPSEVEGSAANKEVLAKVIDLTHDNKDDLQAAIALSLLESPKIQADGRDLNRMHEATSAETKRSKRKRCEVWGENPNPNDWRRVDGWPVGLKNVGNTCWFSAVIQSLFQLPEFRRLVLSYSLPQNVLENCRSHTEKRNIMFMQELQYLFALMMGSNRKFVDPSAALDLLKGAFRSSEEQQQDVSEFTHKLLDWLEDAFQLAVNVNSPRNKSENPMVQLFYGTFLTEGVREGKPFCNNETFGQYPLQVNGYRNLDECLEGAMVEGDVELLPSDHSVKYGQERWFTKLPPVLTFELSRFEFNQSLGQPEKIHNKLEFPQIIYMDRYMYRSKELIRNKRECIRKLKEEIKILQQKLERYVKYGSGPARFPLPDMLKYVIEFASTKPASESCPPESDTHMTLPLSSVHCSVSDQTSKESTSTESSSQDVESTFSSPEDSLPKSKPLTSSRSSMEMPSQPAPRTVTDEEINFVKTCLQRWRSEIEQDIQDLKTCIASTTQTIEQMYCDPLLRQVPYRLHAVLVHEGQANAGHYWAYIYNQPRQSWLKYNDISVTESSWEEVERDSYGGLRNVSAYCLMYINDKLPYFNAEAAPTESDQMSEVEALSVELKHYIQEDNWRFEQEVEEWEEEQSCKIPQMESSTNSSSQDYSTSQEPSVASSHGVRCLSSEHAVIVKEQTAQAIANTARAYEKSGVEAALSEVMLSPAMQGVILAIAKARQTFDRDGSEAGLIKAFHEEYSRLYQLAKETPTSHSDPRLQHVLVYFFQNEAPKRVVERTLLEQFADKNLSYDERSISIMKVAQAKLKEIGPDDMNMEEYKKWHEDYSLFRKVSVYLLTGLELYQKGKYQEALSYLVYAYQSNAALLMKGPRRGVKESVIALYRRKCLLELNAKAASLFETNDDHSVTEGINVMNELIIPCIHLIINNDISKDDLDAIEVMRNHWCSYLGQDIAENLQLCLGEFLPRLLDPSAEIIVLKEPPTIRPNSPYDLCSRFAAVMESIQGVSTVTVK
# USP10 inh: inhibitors of human USP10 deubiquitinase; Q14694; purified USP10, Ub-rhodamine fluorescence, 60 min; inhibition, % at 20 µM; actives 1.1% (n = 47,000); AID 1645856
# USP7 inh: blocks human USP7 ubiquitin-rhodamine cleavage | actives 0.3% (n = 47,000) | inhibition, % at 20 µM | Q93009 | purified USP7, Ub-rhodamine cleavage fluorescence
# OTUD3 inh: inhibitors of human OTUD3 deubiquitinase | AID 1645858 | actives 0.7% (n = 47,000) | inhibition, % at 25 µM | Q5T2D3 | purified OTUD3, Ub-rhodamine fluorescence, 2 h
# UCHL1 block: human UCHL1 deubiquitinase inhibition; actives 0.2% (n = 47,000); inhibition, % at 20 µM; purified UCHL1, Ub-rhodamine cleavage fluorescence; P09936
# A number is an active result; . = inactive; / = no result given. Hits are enriched below; roughly 4.2% of the tested compounds scored in any of these assays. Rule as the data show it: active = inhibition above about 30%; inactive = the rest.
SMILES,USP28 inh,USP10 inh,USP7 inh,OTUD3 inh,UCHL1 block
Cc1ccc(CNC(=O)CCc2nnc3c(=O)n(-c4ccc(C)c(C)c4)ccn23)cc1,33.0,.,.,.,.
Cc1ccc(Nc2nc3c(S(=O)(=O)c4ccc(C)c(C)c4)nnn3c3ccccc23)cc1C,.,.,.,.,.
CCOC(=O)c1c(C)oc2ccc(N(C(=O)c3ccncc3)S(=O)(=O)c3ccc(OCC)cc3)cc12,38,.,.,.,.
Cc1cc(OCC(=O)Nc2c(C)cccc2C)nc(N2CCCCCC2)n1,.,.,.,.,.
COc1c(O)cc(CC(=O)O)c(C(C)=O)c1O,79,.,.,78,50
O=C(Nc1ccc(-c2nn3cnnc3s2)cc1)c1ccc(Br)cc1,.,.,.,.,.
Fc1ccc(Cn2ccc(-c3cnc(-c4ccccc4)s3)n2)cc1,62,.,.,.,.
CSc1ncccc1C(=O)NC1(O)C(=O)c2ccccc2C1=O,.,41,.,.,34
O=C(Nc1ccc(Cn2cncn2)cc1)C1CCCCC1,.,.,/,.,.
O=c1c(OC2O[C@H](CO)[C@H](O)[C@H](O)[C@H]2O)c(-c2ccc(O)cc2)oc2cc(O)cc(O)c12 (stereo not given in full),.,.,.,34,.
O=C(CC(NCc1cccnc1)C(=O)O)Nc1cccc(O)c1 (stereo not given),.,.,.,.,.
CCn1c(Cn2cccn2)nc2cc(NC(=O)c3ccccc3C)ccc21,46.1,.,.,.,.
Cc1cc(C)c(NC(=O)COC(=O)C(c2ccccc2)c2ccccc2)c(C)c1,.,.,.,.,.
Cc1ccc(N(Cc2ccc(C(=O)Nc3ccc(C)c(Cl)c3)cc2)S(C)(=O)=O)cc1C,.,.,.,.,.
O=C(Nc1cc(-c2cccnc2)no1)c1ccc2c(c1)OCO2,.,.,.,.,.
Nc1ncnc2sc(Nc3ccc([N+](=O)[O-])cc3)nc12,32.7,.,.,.,.
CC(C)(C)C(=O)c1cn(CC(=O)N2CCCc3ccccc32)c2ccccc12,.,.,.,.,.
O=C(Cn1cc(C(=O)C(F)(F)F)c2cc(Br)ccc21)N1CCc2ccccc21,.,36,.,.,.
Cc1cc(N(C)C)nc(N2CCN(C(=O)c3ccco3)CC2)n1,.,.,.,.,.
CCOc1ccccc1NC(=O)c1cnn(-c2cccc(Cl)c2C)c1C1CCNCC1,.,.,.,.,.
COc1ccc(NC(=O)c2ccc3ccnc(N4CCN(c5ccc(OC)cc5)CC4)c3c2)cc1,.,.,.,.,.
C[C@]12C[C@@H](Cc3ccccc3)N(C(=O)c3ccccc3Cn3cncn3)[C@H]1CCCC(=O)N2,.,.,.,.,.
COc1ccccc1NC(=O)N1CC[C@H]2NC(=O)[C@H](Cc3ccccc3)N(C)C(=O)[C@H]21,.,.,.,.,.
Cc1ccc(NC(=O)COc2ccccc2/C=C2/NC(=O)N(Cc3ccc(F)cc3)C2=O)cc1,39,36,.,.,.
CCc1ccc(OCCn2c(CCNC(=O)C3CCCCC3)nc3ccccc32)cc1,.,.,.,.,.
SMILES,USP28 inh,USP10 inh,USP7 inh,OTUD3 inh,UCHL1 block
Cc1nc2cc(-c3noc(-c4cccc5[nH]ccc45)n3)ccc2o1,42,.,.,.,.
COc1ccc(/C=C/c2cc(OC)cc(=O)o2)cc1,.,.,.,.,.
Cc1nn(CC(=O)c2ccc3c(c2)NC(=O)CO3)c(C)c1[N+](=O)[O-],32,.,.,.,.
COc1ccc(CNC(=O)CCCc2nnc3c(=O)n(-c4cc(C)cc(C)c4)ccn23)cc1,.,35.3,.,.,.
Cc1cccc(CC(=O)N2CCN=C2SCc2ccccc2)c1,.,.,.,.,.
O=C(Cc1ccccc1F)Nc1nc(-c2ccco2)c(-c2ccco2)s1,43.0,.,.,57.5,.
Cc1nc(-c2cccc(-c3noc(-c4ccccn4)n3)c2)cs1,.,.,.,.,.
COc1ccc(N2CCCS2(=O)=O)cc1NC(=O)c1ccccc1OC,35,.,.,.,.
CCCc1cc(C2CCCN2S(=O)(=O)c2ccc3c(c2)OCCN3C(C)=O)no1 (stereo not given),49.0,.,.,.,.
Brc1ccc(C2=CC(c3cccs3)n3c(nc4ccccc43)N2)s1 (stereo not given),.,.,.,.,.
Cc1c(C(=O)N2CCC(Cc3ccccc3)CC2)oc2c1C(=O)CCC2,.,.,.,.,.
COc1ccc(CCNC(=O)Cn2c(=O)c3sccc3n(Cc3cccc(Cl)c3)c2=O)cc1OC,.,.,.,.,.
CC(C)N1Cc2ccccc2CN2C[C@@H](NC(=O)NC3CCOCC3)C[C@H]2C1,.,.,.,.,.
O=C(O)C(Cc1ccccc1)NS(=O)(=O)c1ccc2c(c1)OCCO2 (stereo not given),.,.,.,.,.
O=C(CC1C=CCC1)N1CCC(c2ccc(Nc3ccc(F)cn3)cn2)CC1 (stereo not given),.,.,.,.,.
CCNC(=O)N[C@@H]1C[C@@H](Oc2ccccc2)[C@H](O)[C@H]1N1CCOCC1,.,.,.,.,.
Cn1c(=O)c2c(nc(SCc3nnc(-c4ccccc4)o3)n2Cc2ccc(F)cc2)n(C)c1=O,33.0,.,.,.,.
Cc1ccccc1NC(=O)Cn1c(=O)n(-c2ccc(CC(=O)NCCc3ccccc3)cc2)c(=O)c2sccc21,.,51,32,.,.
O=C(c1ccco1)N1CCN=C1SCc1ccccc1F,75,.,.,.,.
CC(C)OC(=O)c1cc2c(ccn2-c2ccc(F)cc2)n1CC(=O)NC1CCCCC1,.,.,.,47,.
Cc1ccccc1NC(=O)c1ccn(COc2ccc(Cl)cc2)n1,59,.,.,.,.
COc1ccccc1CC(=O)N(C)C(c1ccccc1)c1ccccc1,.,.,.,35.1,.
Cc1ccc(NC(=O)Cc2nnc3cc(-c4nc(C)no4)ccn23)cc1,42,46,39,30,.
CCOc1ccc(C(=O)Nc2cc(N3CCCS3(=O)=O)ccc2C)cc1,.,.,.,.,.
Clc1ccc(-c2noc(-c3cnccn3)n2)cc1,.,.,.,.,.
SMILES,USP28 inh,USP10 inh,USP7 inh,OTUD3 inh,UCHL1 block
CCN1C[C@H]2C3(CCN(C(=O)Nc4ccccc4)CC3)CC[C@@]2(C(=O)N(C)C)C1,.,.,.,.,.
CC(C)(C)c1ccc(C(=O)Nc2ccc(Cn3cncn3)cc2)cc1,56,.,.,.,.
COc1cccc(CCN2C[C@@]34CN(C(=O)C5CCC5)C[C@@H](C[C@@H]3S2(=O)=O)O4)c1,.,.,.,.,.
O=C(CCCCn1c(=O)[nH]c2ccccc2c1=O)Nc1cccc(Cl)c1,.,.,30,.,.
O=c1[nH]c2ccc(Nc3nc4ccccc4n4cnnc34)cc2[nH]1,/,.,.,.,.
Cc1cccc(OCCn2c(CCNC(=O)C3CCCCC3)nc3ccccc32)c1,.,32,.,.,.
CCC(C)c1ccc(O[C@@H]2O[C@@H]3COC(c4ccccc4)O[C@H]3[C@H](O)[C@H]2NC(C)=O)cc1 (stereo not given in full),34,.,.,.,.
